Shown are actives, neighbours in structure and some others; about 3.4% of the full set was active somewhere.
MITF inh: inhibitors of human MITF; inhibition, % at 2.6 µM; O75030; AlphaScreen MITF homodimerization, bead proximity signal; 650,000 tested, 0.91% active; AID 1259374; in the data active = inhibition above about 50%;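 note: 0% = vehicle wells with protein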
TEAD-YAP block: TEAD-YAP interaction inhibition. HEK-TIYL cells, TEAD-Gal4/YAP UAS-luciferase luminescence. inhibition, % at 9.12 µM. 640,000 tested, 1.4% active. AID 1259422; in the data active = inhibition above about 32%;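 note: 0% = median of test compound wells and 100% = reference inhibitor wells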
FBW7 act: activators of human E3 ligase FBW7; Q969H0; AlphaScreen FBW7–phospho-cyclin E peptide binding, activator screen; normalized activity (activation), % at 26.1 µM; 650,000 tested, 0.13% active; in the data active = normalized activity above about 1.9%;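 note: purified mutant Fbw7 with reduced substrate affinity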
Target sequence (Q969H0 whole entry, looked up): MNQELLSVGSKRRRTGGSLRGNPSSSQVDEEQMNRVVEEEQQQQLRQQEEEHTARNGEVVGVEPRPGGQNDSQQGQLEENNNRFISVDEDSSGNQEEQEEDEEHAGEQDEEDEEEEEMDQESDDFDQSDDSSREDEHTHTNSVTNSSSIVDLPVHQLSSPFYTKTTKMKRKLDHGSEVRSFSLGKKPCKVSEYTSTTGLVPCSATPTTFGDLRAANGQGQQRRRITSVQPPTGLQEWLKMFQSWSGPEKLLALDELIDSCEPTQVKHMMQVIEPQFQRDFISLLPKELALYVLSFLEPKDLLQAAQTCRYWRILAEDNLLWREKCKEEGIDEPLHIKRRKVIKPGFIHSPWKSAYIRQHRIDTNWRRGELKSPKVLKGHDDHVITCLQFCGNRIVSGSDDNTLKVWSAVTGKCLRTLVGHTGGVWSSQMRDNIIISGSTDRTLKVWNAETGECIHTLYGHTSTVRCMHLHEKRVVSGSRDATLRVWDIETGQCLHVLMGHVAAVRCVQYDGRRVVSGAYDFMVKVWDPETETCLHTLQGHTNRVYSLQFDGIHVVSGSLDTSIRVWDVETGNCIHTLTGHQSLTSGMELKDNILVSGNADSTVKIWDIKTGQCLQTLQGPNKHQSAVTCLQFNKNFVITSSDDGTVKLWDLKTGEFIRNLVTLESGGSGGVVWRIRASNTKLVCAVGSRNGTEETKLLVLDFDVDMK
GPR151 activ: activators of human GPR151; Q8TDV0; PathHunter beta-arrestin GPR151 cells, luminescence; activation, % at 11.2 µM; 650,000 tested, 1% active; AID 1508602; in the data active = activation above about 4.9%;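 note: 0% = median of compound wells and 100% = cells with positive control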
MITF inh conf: human MITF inhibition, confirmation. shares compounds with MITF inh. AID 1259372. 4,700 tested, 16% active. inhibition, % at 2.6 µM. AlphaScreen MITF homodimerization, biotin/His-MITF beads;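 active = inhibition above a cutoff derived from the DMSO control wells, cut at about 28% in these data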;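 note: 0% = MITF dimer wells with DMSO only; inhibitors lower the bead chemiluminescence by keeping MITF from dimerizing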
AS interf DR: optically interferes with AlphaScreen signal in dose response; IC50, µM; shares compounds with MITF inh; 480 tested, 6% active; AlphaScreen optical interference counterscreen, cell-free; AID 1259373; call rule not given here
AlphaScreen intf2: optically interferes with AlphaScreen signal; shares compounds with MITF inh; LysRS AlphaScreen counterscreen, signal interference, triplicate; inhibition, % at 2.6 µM; 4,700 tested, 7.6% active; AID 1259376;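 active = inhibition above a cutoff derived from the DMSO control wells, cut at about 30% in these data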
Starred values were filed as active, the others as inactive.

`CCn1c2ccccc2c2cc(CN3CCN(Cc4ccc(OC)c(Br)c4)CC3)ccc21` gave MITF inh 60.2*, TEAD-YAP block 1.1, FBW7 act -0.5, GPR151 activ -0.2, MITF inh conf 14.2 and AlphaScreen intf2 19.2.
Screening c1ccc(CN2CCN(C3CCCC3)CC2)nc1 returned MITF inh 73.8*, TEAD-YAP block -8.7, FBW7 act -0.2, GPR151 activ -1.2, MITF inh conf 10.9 and AlphaScreen intf2 9.9.
O=C(O)CC(CCc1ccccc1)CC(=O)O was read as MITF inh 61.1*, TEAD-YAP block 18.0, FBW7 act 0.4, GPR151 activ 0.1, MITF inh conf 18.3 and AlphaScreen intf2 15.7.
CC(C(=O)N1c2ccccc2CC1C)N1CCN(S(=O)(=O)c2ccccc2F)CC1 (centres undefined) was read as MITF inh 75.1*, TEAD-YAP block 17.1, FBW7 act -0.2, GPR151 activ -0.4, MITF inh conf 5.5 and AlphaScreen intf2 12.9.
Cc1ccc2nc(/N=C/c3cc([N+](=O)[O-])cc([N+](=O)[O-])c3O)sc2c1 was read as MITF inh 51.2*, TEAD-YAP block 20.9, FBW7 act 0.3, GPR151 activ -3.4, MITF inh conf -2.8 and AlphaScreen intf2 1.8.
For O=C(CCc1nnc(Cc2c[nH]c3ccccc23)o1)NCC1(c2ccccc2)CCOCC1 the results were MITF inh -3.9, TEAD-YAP block -4.6, FBW7 act 0.1 and GPR151 activ -1.6.
CCC(=O)c1ccc2cc(OC)ccc2c1 was read as MITF inh 82.1*, TEAD-YAP block -13.4, FBW7 act 0.0, GPR151 activ 2.5, MITF inh conf 0.6 and AlphaScreen intf2 13.2.
`COc1ccc(-c2ccc(SCC(=O)Nc3c(C)[nH]c(=O)[nH]c3=O)nn2)cc1` gave MITF inh 0.3, TEAD-YAP block -3.4, FBW7 act 0.0 and GPR151 activ 1.9.
Screening COc1ccc(OC)c(CN2CCN(Cc3ccco3)CC2)c1 returned MITF inh 78.7*, TEAD-YAP block -3.9, FBW7 act -0.1, GPR151 activ 0.9, MITF inh conf 10.3 and AlphaScreen intf2 13.2.
For Cc1ccc(C)c(Cn2c(NCCNC(=O)C3CCC3)nc3c2c(=O)n(C)c(=O)n3C)c1 the results were MITF inh 73.1*, TEAD-YAP block 8.1, FBW7 act -0.1, GPR151 activ 0.0, MITF inh conf 3.7 and AlphaScreen intf2 13.1.
`COc1ccccc1C(=O)Nc1nnc(-c2ccc(F)cc2)o1` gave MITF inh -0.1, TEAD-YAP block -2.7, FBW7 act 0.2 and GPR151 activ 0.7.
Screening O=C(NC1CCN(Cc2ccccc2)CC1)c1ccc2nc(Nc3cnccn3)sc2c1 returned MITF inh -4.2, TEAD-YAP block 4.3, FBW7 act -0.1 and GPR151 activ -2.8.
Nc1nonc1-c1noc(-c2ccccc2Br)n1 was read as MITF inh 76.7*, TEAD-YAP block -3.6, FBW7 act 0.0, GPR151 activ -1.2, MITF inh conf 7.7 and AlphaScreen intf2 12.5.
For O=[N+]([O-])c1ccccc1OCCOCCn1cnc2ccccc21 the results were MITF inh 88.3*, TEAD-YAP block -2.0, FBW7 act 0.1, GPR151 activ 0.4, MITF inh conf 12.5 and AlphaScreen intf2 10.6.
For CSc1ccccc1C(=O)Nc1ccc(S(=O)(=O)Nc2nccs2)cc1 the results were MITF inh 3.3, TEAD-YAP block 0.9, FBW7 act -0.3 and GPR151 activ -0.9.
For Cc1c(NC(=O)C2CC(c3ccc(F)cc3)=NO2)c(=O)n(-c2ccccc2)n1C (centres undefined) the results were MITF inh -5.1, TEAD-YAP block 9.9, FBW7 act 0.1 and GPR151 activ 0.2.
`CC1CC(C)(C)NC(=S)N1CCCC(=O)N1CCc2ccccc2C1` (centres undefined) gave MITF inh -8.8, TEAD-YAP block -0.2, FBW7 act -0.1 and GPR151 activ -0.1.
CCC(C)c1ccccc1OCCNCCN(C)C (centres undefined) was read as MITF inh 67.3*, TEAD-YAP block -0.5, FBW7 act 0.2, GPR151 activ 1.2, MITF inh conf 58.7*, AS interf DR >6.48 and AlphaScreen intf2 16.5.
For O=C(Nc1ccc(-n2cccn2)cc1)C1CCN(Cc2ccc3c(c2)CCO3)CC1 the results were MITF inh -14.0, TEAD-YAP block -8.7, FBW7 act 0.0 and GPR151 activ -0.7.
For CCOC(=O)c1c(-c2ccccc2)csc1NC(=O)CSc1nnc2sc3ccccc3n12 the results were MITF inh -1.0, TEAD-YAP block -21.9, FBW7 act -0.1 and GPR151 activ 0.3.
`COc1ccccc1NC(=O)C(=O)N/N=C/c1ccc2c(c1)OCO2` gave MITF inh -5.9, TEAD-YAP block -2.4, FBW7 act -0.1 and GPR151 activ -0.1.
Screening COc1cccc(COC(=O)Nc2ccc(-c3cn[nH]c3)cc2OCCN(C)C)c1 returned MITF inh 14.5, TEAD-YAP block -11.2, FBW7 act 0.6 and GPR151 activ 0.4.
`Cc1cc(C(N)=O)c(C)n1CCCn1ccnc1` gave MITF inh 76.2*, TEAD-YAP block 1.6, FBW7 act -0.8, GPR151 activ -0.3, MITF inh conf 14.9 and AlphaScreen intf2 21.6.
`COc1cc(-c2nc3sc4c(c3c(=O)[nH]2)CCCC4)ccc1OC(=O)c1ccc(F)cc1` gave MITF inh 75.3*, TEAD-YAP block 3.1, FBW7 act 0.2, GPR151 activ 0.3, MITF inh conf -1.6 and AlphaScreen intf2 -5.0.
COc1ccc(OC)c(CN2CCC(C(=O)NC(C)c3ccccc3)CC2)c1 (centres undefined) was read as MITF inh 52.2*, TEAD-YAP block -4.6, FBW7 act -0.1, GPR151 activ -0.9, MITF inh conf 8.4 and AlphaScreen intf2 20.5.
CN1CCN(CCOc2ccc(C(=O)c3ccccc3)cc2)CC1 was read as MITF inh 81.1*, TEAD-YAP block -16.9, FBW7 act 0.5, GPR151 activ 3.1, MITF inh conf 2.9 and AlphaScreen intf2 0.2.
For CC1Cc2ccccc2N1C(=O)CN1C(=O)NC2(CCCCCC2)C1=O (centres undefined) the results were MITF inh -1.4, TEAD-YAP block -5.2, FBW7 act 0.5 and GPR151 activ 1.8.
For CN1CCN(CCOCCOc2ccc(Cl)cc2C(C)(C)C)CC1 the results were MITF inh 68.5*, TEAD-YAP block 1.7, FBW7 act 0.1, GPR151 activ 2.2, MITF inh conf 15.9 and AlphaScreen intf2 33.3*.
O=S(=O)(c1cccc(S(=O)(=O)N2CCN(Cc3ccccc3)CC2)c1)N1CCCC1 was read as MITF inh 53.1*, TEAD-YAP block 6.5, FBW7 act 0.0, GPR151 activ 0.6, MITF inh conf 8.8 and AlphaScreen intf2 13.9.
For CCC(C)c1ccccc1OCCCNCCO (centres undefined) the results were MITF inh 59.4*, TEAD-YAP block 13.0, FBW7 act 0.4, GPR151 activ -2.5, MITF inh conf -6.1 and AlphaScreen intf2 -6.4.
Screening CCCOC(=O)c1ccc(NC(=O)c2cccc(C)c2)cc1 returned MITF inh -5.5, TEAD-YAP block -10.2, FBW7 act -0.1 and GPR151 activ -1.4.
